# Experimental data: ChEMBL document CHEMBL3988442, “University of Dundee, Small-Polar-MMV Screening Library” (2021)
# Target: T1, Methionyl-tRNA synthetase, putative (Leishmania donovani (strain BPK282A1)) (UniProt E9BF75)
# T1 sequence (whole entry): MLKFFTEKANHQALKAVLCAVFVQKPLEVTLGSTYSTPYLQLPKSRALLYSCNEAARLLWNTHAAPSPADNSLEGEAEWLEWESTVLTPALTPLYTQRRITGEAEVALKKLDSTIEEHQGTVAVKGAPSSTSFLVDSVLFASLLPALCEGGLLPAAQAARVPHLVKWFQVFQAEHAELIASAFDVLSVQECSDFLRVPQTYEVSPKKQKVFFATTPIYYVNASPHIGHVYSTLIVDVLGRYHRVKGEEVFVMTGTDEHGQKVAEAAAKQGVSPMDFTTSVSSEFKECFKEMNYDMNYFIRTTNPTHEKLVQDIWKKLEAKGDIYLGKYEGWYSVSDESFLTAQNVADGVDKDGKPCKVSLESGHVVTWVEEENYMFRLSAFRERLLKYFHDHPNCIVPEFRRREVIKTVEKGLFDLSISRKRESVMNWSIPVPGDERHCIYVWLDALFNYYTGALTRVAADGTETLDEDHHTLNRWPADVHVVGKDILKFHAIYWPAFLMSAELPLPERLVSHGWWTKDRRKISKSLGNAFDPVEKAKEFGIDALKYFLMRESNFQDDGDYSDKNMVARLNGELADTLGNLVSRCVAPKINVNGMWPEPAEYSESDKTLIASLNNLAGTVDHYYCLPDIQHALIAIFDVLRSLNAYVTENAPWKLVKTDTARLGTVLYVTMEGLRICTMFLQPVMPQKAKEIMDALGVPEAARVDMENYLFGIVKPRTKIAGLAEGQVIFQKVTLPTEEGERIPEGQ
# Assay: Leishmania donovani Methionine tRNA synthetase (LdMetRS):v7. Dose response assay
# Format: functional
# Set-up: conc 80 nM, time 150 minutes
structure (smiles),measurement,setting,value
COC(=O)CNc1nc(Nc2ccc(F)c(F)c2)nc2c1cnn2C,PXC50,"BOTTOM 3.451309233, HILLSLOPE 1.311155922, MAX_EFFECT 92.63657957, TOP 92.51088835",5.87
same,PXC50,"BOTTOM -7.309973035, HILLSLOPE 0.885022203, MAX_EFFECT 95.56840077, TOP 99.22229829",5.83
same,PXC50,"BOTTOM -8.727655422, HILLSLOPE 0.982384922, MAX_EFFECT 94.42060086, TOP 95.2064332",5.96
Cn1ncc2c(NCC3CCCO3)nc(Nc3ccc(F)c(F)c3)nc21 (centres undefined),PXC50,"BOTTOM 1.649824941, HILLSLOPE 0.742759749, MAX_EFFECT 82.45614035, TOP 99.7468185",4.96
same,PXC50,"BOTTOM 4.130822452, HILLSLOPE 0.904236715, MAX_EFFECT 86.03773585, TOP 94.6325805",4.99
same,PXC50,"BOTTOM 7.824180632, HILLSLOPE 1.170320257, MAX_EFFECT 82.95165394, TOP 90.00397209",4.93
NC(=O)c1cc(Nc2ncccc2S(N)(=O)=O)cc(C(F)(F)F)c1,PXC50,MAX_EFFECT 8.583690987,< 4
same,PXC50,MAX_EFFECT 8.863198459,< 4
same,PXC50,MAX_EFFECT 9.501187648,< 4
CCN(CC)c1ccc2ccc(C(=O)NC3CCCC3)cn12,PXC50,MAX_EFFECT 33.58778626,< 4
same,PXC50,MAX_EFFECT 39.03508772,< 4
CN(CCO)c1nc(Nc2ccc(F)c(F)c2)nc2c1cnn2C,PXC50,"BOTTOM 0.0, HILLSLOPE 0.946216108, MAX_EFFECT 71.34724858, TOP 77.67704584",5.71
same,PXC50,"BOTTOM 6.419914674, HILLSLOPE 1.323004722, MAX_EFFECT 73.51598174, TOP 75.78870148",5.35
same,PXC50,"BOTTOM 11.43918674, HILLSLOPE 1.794336173, MAX_EFFECT 61.32075472, TOP 56.10925087",5.63
OCCNc1nc(Nc2ccc(F)c(F)c2)ncc1F,PXC50,"BOTTOM 4.80997506, HILLSLOPE 1.016069871, MAX_EFFECT 75.05938242, TOP 103.871029",4.37
same,PXC50,"BOTTOM 6.495032966, HILLSLOPE 1.205723909, MAX_EFFECT 75.53648069, TOP 100.0",4.33
same,PXC50,"BOTTOM -1.721460895, HILLSLOPE 0.874564497, MAX_EFFECT 71.96261682, TOP 100.0",4.5
Fc1cccc(OCc2cnc[nH]2)c1Oc1ccc(Cl)cc1,PXC50,MAX_EFFECT 12.57995736,< 4
same,PXC50,MAX_EFFECT 14.69979296,< 4
O=C(CCNC(=O)c1ccccc1F)NCCNc1cccnc1,PXC50,MAX_EFFECT 3.623188406,< 4
same,PXC50,MAX_EFFECT 4.761904762,< 4
same,PXC50,MAX_EFFECT 5.779334501,< 4
CC(C)(C)OC(=O)N1CCN(c2ccc3ccc(C(=O)NC4CCCC4)cn23)CC1,PXC50,MAX_EFFECT 20.86513995,< 4
same,PXC50,MAX_EFFECT 27.19298246,< 4
Cc1cc(C)n(-c2nc(NCC(C)(C)O)c3c4c(sc3n2)CCCC4)n1,PXC50,MAX_EFFECT 11.97916667,< 4
same,PXC50,MAX_EFFECT 40.35087719,< 4
CCc1nc(NCc2ccccn2)c2cc(C)sc2n1,PXC50,MAX_EFFECT 5.651105651,< 4
same,PXC50,MAX_EFFECT 6.030150754,< 4
Cc1noc(CCNc2nc(Nc3ccc(F)c(F)c3)nc3c2cnn3C)n1,PXC50,"BOTTOM 2.244251311, HILLSLOPE 1.0049242, MAX_EFFECT 73.69439072, TOP 84.09605428",4.84
same,PXC50,"BOTTOM 5.127321336, HILLSLOPE 1.112866852, MAX_EFFECT 63.09012876, TOP 72.94792798",4.77
same,PXC50,"BOTTOM 6.005431852, HILLSLOPE 0.908019528, MAX_EFFECT 65.55819477, TOP 83.02457631",4.61
Cc1c(C(=O)NC2CCCC2)ccc2ccc(N3CCN(S(C)(=O)=O)CC3)n12,PXC50,MAX_EFFECT 3.645833333,< 4
same,PXC50,MAX_EFFECT 10.0877193,< 4
O=C(NCC1CCCCC1)c1cc(=O)c2cc[nH]c(=O)c2o1,PXC50,MAX_EFFECT 5.901116427,< 4
same,PXC50,MAX_EFFECT 6.333973129,< 4
CC(C)(CN)COc1cccc(F)c1Oc1ccc(Cl)cc1,PXC50,MAX_EFFECT 16.84434968,< 4
same,PXC50,MAX_EFFECT 20.08281573,< 4
COC(=O)CN(C)c1nc(-c2cccs2)nc2sc(C)c(C)c12,PXC50,MAX_EFFECT 23.66412214,< 4
same,PXC50,MAX_EFFECT 24.93702771,< 4
Cn1ncc2c(NC(CO)CO)nc(Nc3ccc(F)c(F)c3)nc21,PXC50,"BOTTOM 0.0, HILLSLOPE 0.771628136, MAX_EFFECT 78.30188679, TOP 92.57465731",4.94
same,PXC50,"BOTTOM 5.639474755, HILLSLOPE 1.325747432, MAX_EFFECT 80.3652968, TOP 81.67018871",4.98
same,PXC50,"BOTTOM 7.610636653, HILLSLOPE 1.121965033, MAX_EFFECT 79.69639469, TOP 86.15604804",4.98
Cn1nc(Cn2ccnc2)c2c1CN(c1nccs1)C2,PXC50,"BOTTOM 0.559364067, HILLSLOPE 0.919078395, MAX_EFFECT 71.42857143, TOP 99.25901822",4.44
same,PXC50,"BOTTOM -1.637231388, HILLSLOPE 0.873521348, MAX_EFFECT 76.08695652, TOP 100.0",4.55
same,PXC50,"BOTTOM -15.97247073, HILLSLOPE 2.274903325, MAX_EFFECT 57.26795096, TOP 100.0",4.1
Cn1ncc2c(NCCN)nc(Nc3ccc(F)c(F)c3)nc21,PXC50,"BOTTOM 0.911965316, HILLSLOPE 1.032464682, MAX_EFFECT 89.9543379, TOP 102.6852722",4.79
same,PXC50,"BOTTOM 7.300924011, HILLSLOPE 0.949344895, MAX_EFFECT 92.59962049, TOP 105.5838005",4.84
same,PXC50,"BOTTOM 8.334888852, HILLSLOPE 1.031126137, MAX_EFFECT 87.73584906, TOP 103.8891038",4.68
c1ccc(CN2CCC(CCNc3ncnc4c3CCNCC4)C2)cc1 (centres undefined),PXC50,"BOTTOM 0.940952942, HILLSLOPE 0.875315482, MAX_EFFECT 60.13864818, TOP 100.0",4.15
same,PXC50,"BOTTOM 1.061688445, HILLSLOPE 1.57945515, MAX_EFFECT 59.73154362, TOP 100.0",4.12
same,PXC50,"BOTTOM -6.676814726, HILLSLOPE 1.817914846, MAX_EFFECT 63.88888889, TOP 100.0",4.17
CCc1cc(N[C@@H]2CC[C@@H](N)C2)n2nc(C)c(C)c2n1,PXC50,"BOTTOM 1.026617696, HILLSLOPE 1.297008069, MAX_EFFECT 52.85961872, TOP 100.0",4.01
same,PXC50,"BOTTOM 3.147594101, HILLSLOPE 1.2343555, MAX_EFFECT 68.05555556, TOP 100.0",4.22
same,PXC50,"BOTTOM 4.251586265, HILLSLOPE 1.063316163, MAX_EFFECT 53.69127517, TOP 100.0",4.06
Cn1ncc2c(NCC(F)F)nc(Nc3ccc(F)c(F)c3)nc21,PXC50,"BOTTOM 1.581546444, HILLSLOPE 1.045254628, MAX_EFFECT 85.66037736, TOP 91.59899261",5.09
same,PXC50,"BOTTOM 2.845790401, HILLSLOPE 0.765565912, MAX_EFFECT 91.60305344, TOP 108.0932569",4.86
same,PXC50,"BOTTOM 5.50929664, HILLSLOPE 0.80038345, MAX_EFFECT 90.35087719, TOP 108.0671509",4.81
C[C@@H](CO)Nc1ccnc(Nc2cccc(C(F)(F)F)c2)n1,PXC50,"BOTTOM 1.593845471, HILLSLOPE 0.816282678, MAX_EFFECT 64.11214953, TOP 100.0",4.29
same,PXC50,"BOTTOM 3.003400849, HILLSLOPE 0.886139555, MAX_EFFECT 64.25619835, TOP 100.0",4.3
same,PXC50,"BOTTOM -0.445089983, HILLSLOPE 0.824021196, MAX_EFFECT 60.35242291, TOP 100.0",4.26
CCNc1nc(Nc2ccc(F)c(F)c2)nc2c1cnn2C,PXC50,"BOTTOM 1.995747486, HILLSLOPE 0.878307732, MAX_EFFECT 82.01754386, TOP 90.74385953",5.04
same,PXC50,"BOTTOM -0.278671712, HILLSLOPE 0.874738485, MAX_EFFECT 76.33587786, TOP 84.21903162",5.21
same,PXC50,"BOTTOM -9.286701073, HILLSLOPE 0.734415983, MAX_EFFECT 80.15414258, TOP 112.1235893",4.93
OCCNc1nc(Nc2cccc(F)c2)nc2ccsc12,PXC50,"BOTTOM 3.044431964, HILLSLOPE 0.890140098, MAX_EFFECT 69.62809917, TOP 98.77893837",4.42
same,PXC50,"BOTTOM -0.299639933, HILLSLOPE 0.74457476, MAX_EFFECT 65.18375242, TOP 100.0",4.37
same,PXC50,"BOTTOM -0.909696564, HILLSLOPE 1.048927528, MAX_EFFECT 68.28193833, TOP 78.21382142",4.73
Cc1cnc(Nc2ccc(F)c(F)c2)nc1NCCO,PXC50,"BOTTOM 3.101896626, HILLSLOPE 0.807877595, MAX_EFFECT 79.29515419, TOP 94.15227944",5.03
same,PXC50,"BOTTOM 5.769615282, HILLSLOPE 1.014209397, MAX_EFFECT 83.3655706, TOP 87.41572948",5.22
same,PXC50,"BOTTOM -1.22519456, HILLSLOPE 0.709920628, MAX_EFFECT 85.74380165, TOP 105.2657083",5
